The nature of experiment [1]: qHTS assay for small molecule agonists of the p53 signaling pathway (AID 651631; calls by dose curve; further: potency means the concentration at half of the fitted maximal effect; nearly all actives have a fitted effect of over 15% in size). In short, it runs like this: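 HCT-116 cells carrying a stable p53 response element–beta-lactamase reporter were plated, rested 5 h at 37 °C, then exposed to compound in DMSO for 16 h at 37 °C; reporter activity was read as FRET substrate fluorescence after 2 h at room temperature.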
For orientation: In qHTS, concentration-response curves come from the screen itself.

Experiment [2] can be described thus: qHTS assay for small molecules that induce genotoxicity in human embryonic kidney cells expressing luciferase-tagged ATAD5 (AID 651632). Further: nearly all actives have a fitted effect of over 15% in size. Further: potency means the concentration at half of the fitted maximal effect. The procedure, abridged:
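Genotoxicity read-out via ATAD5-luciferase: HEK293T cells, 16 hr compound incubation at 37C, Amplite detection.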

The nature of experiment [3]: qHTS assay for small molecule agonists of the p53 signaling pathway - cell viability (AID 651633; calls by dose curve; further: potency means the concentration at half of the fitted maximal effect; nearly all actives have a fitted effect of over 30% in size). The procedure, abridged: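 p53RE-bla cells were treated with compound for 16 hours at 37 C. Cytotoxicity was then measured as CellTiter-Glo luminescence after 30 min at room temperature.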
Experiment [4] in a line: qHTS assay for small molecule disruptors of the mitochondrial membrane potential - cell viability (AID 720634; calls by dose curve; further: nearly all actives have a fitted effect of over 20% in size; further: potency means the concentration at half of the fitted maximal effect). The procedure, abridged: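 Human hepatoma HepG2 cells were treated for 1 hr with test chemicals, then given m-MPI dye and CellTiter-Glo. Cell viability reflects luminescence proportional to cellular ATP.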
Experiment [5] in a line: qHTS assay for small molecule disruptors of the mitochondrial membrane potential (AID 720635). Further: potency means the concentration at half of the fitted maximal effect. In short, it runs like this: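 HepG2 cells exposed to compound 1 hr at 37C, then Mito-MPS dye 30 min. Ratio read of aggregate (540/590 nm) versus monomer (490/535 nm) fluorescence.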
Experiment [6] can be described thus: qHTS assay to test for compound auto fluorescence at 590 nm (red) in HepG2 cells (AID 720674). Further: on the % scale 0 is the no-effect control and ±100 the full control effect. In short, it runs like this:
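Seeding: 2,000 HepG2 cells/well, MEM/10% FBS, overnight 37 C. Dosing: compound vs DMSO. Incubation: 1 hr, 37 C, 5% CO2. Read: fluorescence 540 ex/590 em, Rose Bengal sodium as red reference.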

A short description of experiment [7]: qHTS assay to test for compound auto fluorescence at 535 nm (green) in HepG2 cells (AID 720675). Further: on the % scale 0 is the no-effect control and ±100 the full control effect.
Experiment [8] can be described thus: qHTS assay to test for compound auto fluorescence at 460 nm (blue) in HEK293 cells (AID 720678). Further: potency means the concentration at half of the fitted maximal effect. In short, it runs like this:
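Intrinsic compound fluorescence is recorded in live HEK293 cultures after overnight incubation at 37C, 5% CO2, using excitation 405 nm and emission 460 nm. Values are referenced to triamterene.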

Experiment [9] can be described thus: qHTS assay to test for compound auto fluorescence at 590 nm (red) in HEK293 cells (AID 720679). Further: on the % scale 0 is the no-effect control and ±100 the full control effect. In short, it runs like this: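 Red autofluorescence, HEK293 cells: 2,000 cells/well; attach 4-5 hr 37C; add 23 nL cpd or DMSO; incubate o/n 37C 5% CO2; read Ex540/Em590; Rose Bengal sodium reference.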
Experiment [10] can be described thus: qHTS assay to test for compound auto fluorescence at 535 nm (green) in HEK293 cells (AID 720680). Further: on the % scale 0 is the no-effect control and ±100 the full control effect.
The nature of experiment [11]: qHTS assay to test for compound auto fluorescence at 590 nm (red) in HEK293 cell free culture (AID 720683). Further: on the % scale 0 is the no-effect control and ±100 the full control effect. The procedure, abridged:
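Cell-free wells of DMEM with 10% FBS received compound, and intrinsic fluorescence was read at excitation/emission 540/590 nm. Values expressed as equivalence to Rose Bengal sodium.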

Experiment [12] can be described thus: qHTS assay to test for compound auto fluorescence at 590 nm (red) in HepG2 cell free culture (AID 720684). Further: on the % scale 0 is the no-effect control and ±100 the full control effect. The procedure, abridged:
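Compounds are added to culture medium (MEM, 10% FBS) lacking cells, then fluorescence is read at excitation 540 nm, emission 590 nm, with Rose Bengal sodium as the equivalency standard.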

Experiment [13] is described as follows: qHTS assay to test for compound auto fluorescence at 460 nm (blue) in HepG2 cell free culture (AID 720685). Further: potency means the concentration at half of the fitted maximal effect. In short, it runs like this:
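Compound (23 nL) or DMSO pinned into cell-free MEM with 10% FBS; blue fluorescence read at 405/460 nm excitation/emission, expressed as auto-fluorescence equivalency to triamterene.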

Experiment [14] can be described thus: qHTS assay to test for compound auto fluorescence at 535 nm (green) in HepG2 cell free culture (AID 720686). Further: on the % scale 0 is the no-effect control and ±100 the full control effect.
Experiment [15] in a line: qHTS assay to test for compound auto fluorescence at 460 nm (blue) in HepG2 cells (AID 720687). Further: potency means the concentration at half of the fitted maximal effect. In short, it runs like this: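 HepG2 cells in MEM with 10% FBS, attached overnight at 37 C, were exposed to compound or DMSO for 1 hr at 37 C, 5% CO2. Blue fluorescence was read at 405/460 nm, with triamterene as reference fluorophore.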
The target of experiment [16] is Glucocorticoid receptor (Homo sapiens) (UniProt P04150). In words: qHTS assay to identify small molecule antagonists of the glucocorticoid receptor (GR) signaling pathway (AID 720692; active means well fitted inhibition curve with a large enough effect in the signal ratio in the repeat runs, not every such curve was filed as active; inconclusive means weak or mixed curves, or effect the other way; inactive means no such curve, though single readings can be large or run the other way; the % refers to the signal ratio; further: potency means the concentration at half of the fitted maximal effect). In short, it runs like this:
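Fluorescence from cleaved LiveBLAzer B/G FRET substrate reports GRE-driven beta-lactamase in HeLa cells; compounds are tested against 5 nM dexamethasone (final) over 18 h at 37 C, substrate incubation 2 h at room temperature.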

Experiment [17] can be described thus: qHTS assay for small molecules that induce genotoxicity in human embryonic kidney cells expressing luciferase-tagged ATAD5 - cell viability (AID 651634; calls by dose curve; further: nearly all actives have a fitted effect of over 25% in size; further: potency means the concentration at half of the fitted maximal effect). The procedure, abridged: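 Live-cell protease activity (CellTiter-Fluor, fluorescence) indicates viability. HEK293T cells with luciferase-tagged ATAD5; 15.5 hr compound treatment at 37C.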
The nature of experiment [18]: qHTS assay to test for compound auto fluorescence at 535 nm (green) in HEK293 cell free culture (AID 720682). Further: on the % scale 0 is the no-effect control and ±100 the full control effect. In short, it runs like this:
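Read-out: 485/535 nm fluorescence intensity, calibrated against fluorescein. Medium only (DMEM + 10% FBS, no cells); test compound or DMSO vehicle added by pintool before plate reading.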

Experiment [19] can be described thus: qHTS assay to test for compound auto fluorescence at 460 nm (blue) in HEK293 cell free culture (AID 720681). Further: potency means the concentration at half of the fitted maximal effect. The procedure, abridged: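 Compounds were added to cell-free DMEM with 10% FBS and fluorescence read directly. The blue channel used 405 nm excitation and 460 nm emission, with triamterene as the reference fluorophore.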
In experiment [20] the target is Glucocorticoid receptor (Homo sapiens) (UniProt P04150). In words: qHTS assay to identify small molecule agonists of the glucocorticoid receptor (GR) signaling pathway (AID 720691; active means well fitted activation curve with a large enough effect in the signal ratio in the repeat runs, not every such curve was filed as active; inconclusive means weak or mixed curves, or effect the other way; inactive means no such curve, though single readings can be large or run the other way; the % refers to the signal ratio; further: on the % scale 0 is the no-effect control and ±100 the full control effect). Particulars: GR-bla HeLa, beta-lactamase reporter ratio, 18 h. In short, it runs like this:
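Beta-lactamase reporter activity, read as fluorescence intensity, was measured in GR-bla HeLa cells exposed to compounds for 18 h at 37 C and then loaded with LiveBLAzer B/G FRET substrate for 2 h at room temperature.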

Results on seven compounds are retold here after PubChem BioAssay (Tox21).

SMILES strings stand for the structures. Values joined by “and” are separate entries in the source; they are usually repeats but may differ in a detail not shown here. Identical values can stand only once. Values without a mark were called inactive. More than one record can exist for a structure, and the calls need not agree. Active and inactive are the calls of the source. Unless noted, the call rests on the fitted dose curve; in most records, active means well fitted curve in the direction sought with a large enough effect in the repeat runs; inconclusive means weak or mixed curves; inactive means no such curve, though single readings can be large; an effect the other way counts as inactive or inconclusive.
Tags describe the fitted curve by direction and shape or compound fluorescence and quenching.

Sequence of Glucocorticoid receptor (Homo sapiens) (P04150 whole entry, looked up): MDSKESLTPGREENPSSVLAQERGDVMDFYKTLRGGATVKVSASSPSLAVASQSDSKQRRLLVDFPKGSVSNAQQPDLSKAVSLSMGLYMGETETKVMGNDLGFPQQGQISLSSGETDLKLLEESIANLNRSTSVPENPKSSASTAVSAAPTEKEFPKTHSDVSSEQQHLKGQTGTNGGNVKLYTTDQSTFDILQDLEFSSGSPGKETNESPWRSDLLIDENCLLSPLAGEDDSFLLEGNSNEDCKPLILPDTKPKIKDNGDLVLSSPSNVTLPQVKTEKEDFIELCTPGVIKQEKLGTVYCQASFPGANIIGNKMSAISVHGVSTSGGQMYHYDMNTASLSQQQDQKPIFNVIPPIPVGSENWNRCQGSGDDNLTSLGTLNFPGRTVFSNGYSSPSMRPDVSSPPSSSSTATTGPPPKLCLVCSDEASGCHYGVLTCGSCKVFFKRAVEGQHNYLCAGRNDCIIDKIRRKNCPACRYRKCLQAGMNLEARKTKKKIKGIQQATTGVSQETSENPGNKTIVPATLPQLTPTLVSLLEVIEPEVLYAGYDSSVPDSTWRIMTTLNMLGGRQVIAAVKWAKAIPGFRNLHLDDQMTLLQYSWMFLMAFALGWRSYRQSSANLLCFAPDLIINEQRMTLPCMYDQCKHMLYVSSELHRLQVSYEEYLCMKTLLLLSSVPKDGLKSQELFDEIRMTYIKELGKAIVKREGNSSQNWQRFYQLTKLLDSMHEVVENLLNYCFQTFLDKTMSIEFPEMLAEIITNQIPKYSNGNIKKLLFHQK

For `O=c1c(-c2ccccc2)c1-c1ccccc1`, the Potency in experiment [1] was 18.8 µM (active); in experiment [3], 13.3 µM (active); in experiment [5], 23.7 µM (active); in [16], 23.9 µM (active). For the same compound, the Potency result in experiment [2], in experiment [4], in experiment [6], in experiment [7], in experiment [8] and in experiment [9] was “inactive” in each case. For the same compound, the Potency result in experiment [11], in experiment [12], in [13], in experiment [14] and in experiment [15] was “inactive” in each case. Also, the result in experiment [10] was inactive.
With `CCOc1ccc2nc3cc(N)ccc3c(N)c2c1`, the Potency in experiment [1] is 11.9 µM (active); in [5] it was 2.66 µM (active). For the same compound, the Potency entry in experiment [2], in experiment [17], in [4], in [6], in experiment [7] and in [9] was “inactive” each time. Also, the Potency entry in [11], in experiment [12] and in experiment [14] was “inactive” throughout. The compound was called inactive in [10] and in experiment [18].
For the compound `O=C1C=CC(=O)N1`, the Potency was 49.8 µM (active) in [1], 49.8 µM (active) in experiment [4] and 28 µM (active) in experiment [5]. Also, the Potency result in [2], in experiment [6], in experiment [7], in experiment [8], in experiment [9] and in [19] was “inactive” in each case. Further, the Potency entry in experiment [11], in [12], in experiment [14] and in experiment [15] was “inactive” each time. Also, the call in experiment [10] and in experiment [18] was inactive.
For the compound `O=C(Nc1cccc(C(F)(F)F)c1)c1cc(Br)cc(Br)c1O`, the Potency in experiment [1] is 5.31 µM (active) and 1.72 µM (active); in [3] it was 473 nM (active) and 686 nM (active); in experiment [17], 13.3 µM (active); in [5], 335 nM (active) and 109 nM (active). The Potency result in experiment [2], in experiment [6], in experiment [8], in experiment [19], in experiment [11] and in experiment [12] was “inactive” throughout. Also, the Potency entry in experiment [14] and in experiment [15] was “inactive” in each case. Further, the compound was classed as inactive in experiment [10] and in [18]. Besides, the values for the activation in [20] (activation: at 62.4 µM (top of the series)) and in experiment [20] (at 62.4 µM (top of the series)) were 9.27% [inconclusive] (active) and 10.1%, respectively.
On to `COc1c(C)c2c(c(O)c1C/C=C(\C)CCC(=O)O)C(=O)OC2`, for which the Potency is 0.0717 µM (active) in experiment [1] and 0.202 µM (active) in experiment [17]. The Potency result in experiment [2] and in experiment [4] was “inactive” each time. The fluorescence, relative to Rose Bengal in [6] is 0.0782% [at 18.6 µM]. Moreover, the fluorescence, % of fluorescein control in [7] was 0.0327% [at 18.6 µM]; in experiment [14] it was -0.0501% [at 18.6 µM]. The fluorescence, % of triamterene in experiment [8] is -0.0265% [at 18.6 µM]. The fluorescence, % of fluorescent control is 0.167% [at 18.6 µM] in experiment [9], 0.195% [at 18.6 µM] in experiment [11], 0.227% [at 18.6 µM] in experiment [13] and -0.0404% [at 18.6 µM] in experiment [15]. In addition, the fluorescence, % of fluorescein in experiment [10] is -0.0651% [at 18.6 µM]. The activity change in experiment [18] was -0.148% [at 18.6 µM]. Moreover, the fluorescence, % of Rose Bengal in experiment [12] was 0.0127% [at 18.6 µM].
For `CCN(CC)CCCC(C)Nc1c2ccc(Cl)cc2nc2ccc(OC)cc12` (centres undefined), the Potency in [1] is 5.96 µM (active); in [2], 29.8 µM (active); in experiment [8] it was 11.2 µM [fluorescent] (active); in [19] it was 17.8 µM (active); in experiment [13] it was 15.8 µM [fluorescent] (active); in experiment [15], 15.8 µM [fluorescent] (active). Besides, the Potency result in experiment [17], in [6], in experiment [7], in [11], in experiment [12] and in experiment [14] was “inactive” throughout. Further, the outcome in [10] and in experiment [18] was inactive.
On to `NC(=O)N1C(=O)C(C(=O)c2cc(Cl)cs2)c2cc(F)c(Cl)cc21` (centres undefined), for which the Potency in [1] was 2.17 µM (active); in [3] it was 1.37 µM (active); in experiment [17] it was 27.3 µM (active); in experiment [4] it was 0.217 µM (active). In addition, the Potency result in [2], in [6], in experiment [8], in experiment [9], in experiment [19] and in experiment [11] was “inactive” in each case. The Potency entry in [13], in experiment [14] and in [15] was “inactive” in each case. Moreover, the outcome in experiment [10] and in experiment [18] was inactive.
